target: Voltage-gated potassium channel subunit beta-2 (Rattus norvegicus) (UniProt P62483); assay: enhancers of rat Kvbeta2 NADPH turnover – biochemical, NADPH fluorescence, primary screen (AID 623); settings: Recombinant KvBeta, NADPH fluorescence decrease slope, 10 min; at 10 µM; active compounds read low;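 note: fluorescence intensity change per second fitted from 20 to 320 s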
Sequence (P62483 whole entry, looked up): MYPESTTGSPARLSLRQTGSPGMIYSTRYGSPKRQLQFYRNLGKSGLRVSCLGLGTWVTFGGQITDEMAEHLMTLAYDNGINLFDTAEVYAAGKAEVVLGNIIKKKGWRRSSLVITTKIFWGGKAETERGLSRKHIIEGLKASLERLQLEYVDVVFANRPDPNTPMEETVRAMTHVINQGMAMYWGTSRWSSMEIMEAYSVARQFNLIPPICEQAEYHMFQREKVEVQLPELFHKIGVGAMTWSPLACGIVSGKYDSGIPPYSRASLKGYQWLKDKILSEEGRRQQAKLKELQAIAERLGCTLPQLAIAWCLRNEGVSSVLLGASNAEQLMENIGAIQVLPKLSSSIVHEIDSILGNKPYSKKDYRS

NADPH fluorescence slope, inactive:
CC(C)OC(=O)c1cc(NC(=O)C2C3CCC(O3)C2C(=O)O)cc(C(=O)OC(C)C)c1 (stereo unspecified) -5.2e-05, O=C(CSc1nnc(-c2ccc(Br)cc2)n1C1CCCCC1)N1CCCC1 1.5e-05, O=C(c1nn2cccnc2c1Cl)N1CCN(c2ccccc2)CC1 -2.5e-05, CCCN1Cc2cccc(C(=O)NC3CCCC3)c2C1=O -6.1e-05, CS(=O)(=O)N(CC(=O)Nc1ccc2c(c1)OCO2)Cc1ccc(Cl)cc1 -6.6e-05, COC(=O)C1C2C=CC3(CN(CC4CCCO4)C(=O)C13)O2 (stereo unspecified) -1.5e-05, Cc1ccc(F)cc1NC(=O)C1CCCN(c2ncccn2)C1 (stereo unspecified) -1.9e-05, CC(OC(=O)c1ccco1)C(=O)NCc1cccs1 (stereo unspecified) -6e-05, CCc1nnc(NC(=O)CSc2nnc(-c3ccccc3OC)n2-c2ccccc2)s1 -7.8e-05, FC(F)(F)c1ccc(Sc2nnc(-c3cccs3)n2CC2CCCO2)nc1 (stereo unspecified) -7.7e-06, O=C(O)c1ccc(NC(=O)c2cccs2)cc1 -2.7e-05, Cc1ccc(Nc2nc(N)nc(CN3CCN(Cc4ccc5c(c4)OCO5)CC3)n2)cc1 -4.6e-05, CCOC(=O)Cc1csc(NC(=O)c2cccc(OC)c2)n1 -3.2e-05, C=CCNc1nc2c(c(=O)n(C)c(=O)n2C)n1CCCCCC -3.7e-05, O=C(Nc1cccnc1)c1cc2c(ccc3ccccc32)o1 -4.5e-05, COc1cccc(Nc2nnc(SCC(=O)N3CC(C)OC(C)C3)s2)c1 (stereo unspecified) -9.2e-05
